According to article PMC11006913:

Columns and labels:
Assay in all cases: PBM; 200 nM protein, PBS
Details in all cases: dsDNA, one strand shown
[1] = target: HOXA2 (Homo sapiens, UniProt O43364 129-215, R185T)
[2] = target: HOXA2 (Homo sapiens, UniProt O43364 129-215, Y150S)
[3] = target: HOXA2 (Homo sapiens, UniProt O43364 129-215)
[4] = target: HOXB9 (Homo sapiens, UniProt P17482 171-250)
[5] = target: HOXB9 (Homo sapiens, UniProt P17482 171-250, R186Q)
[6] = target: HOXA4 (Homo sapiens, UniProt Q00056 201-287, R217L)
[7] = target: T1, NKX2-6 (Homo sapiens, UniProt A6NCS4 118-204, R150C)
T1 sequence: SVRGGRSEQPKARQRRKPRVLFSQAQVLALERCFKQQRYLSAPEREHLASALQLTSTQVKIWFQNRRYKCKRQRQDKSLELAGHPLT

[8] = target: T2, SIX6 (Homo sapiens, UniProt O95475 114-200, T139Q)
T2 sequence: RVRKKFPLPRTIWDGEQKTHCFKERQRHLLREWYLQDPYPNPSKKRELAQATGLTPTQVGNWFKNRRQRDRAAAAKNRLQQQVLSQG

[9] = target: CRX (Homo sapiens, UniProt O43186 26-111, R41L)
[10] = target: HOXB6 (Homo sapiens, UniProt P17509 132-218)
Sequence of HOXB6 (P17509 132-218): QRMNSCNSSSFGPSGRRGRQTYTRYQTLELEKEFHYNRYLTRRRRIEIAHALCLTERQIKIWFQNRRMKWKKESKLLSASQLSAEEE

Sequence of HOXB9 (Homo sapiens, UniProt P17482 171-250) (P17482 171-250): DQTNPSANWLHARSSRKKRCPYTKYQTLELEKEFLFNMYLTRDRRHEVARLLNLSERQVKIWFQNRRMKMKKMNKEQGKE
Sequence of HOXA2 (Homo sapiens, UniProt O43364 129-215, R185T) (O43364 129-215 R185T): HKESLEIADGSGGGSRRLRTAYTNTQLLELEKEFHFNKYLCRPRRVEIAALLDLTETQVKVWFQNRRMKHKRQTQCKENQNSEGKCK
Sequence of HOXA2 (Homo sapiens, UniProt O43364 129-215) (O43364 129-215): as the sequence (O43364 129-215 R185T) above, with T57R counted along it
Sequence of HOXB9 (Homo sapiens, UniProt P17482 171-250, R186Q) (P17482 171-250 R186Q): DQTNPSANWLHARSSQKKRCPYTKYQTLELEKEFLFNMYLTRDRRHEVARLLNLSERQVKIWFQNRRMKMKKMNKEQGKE
Sequence of HOXA2 (Homo sapiens, UniProt O43364 129-215, Y150S) (O43364 129-215 Y150S): as the sequence (O43364 129-215 R185T) above, with Y22S, T57R counted along it
Sequence of CRX (O43186 26-111 R41L): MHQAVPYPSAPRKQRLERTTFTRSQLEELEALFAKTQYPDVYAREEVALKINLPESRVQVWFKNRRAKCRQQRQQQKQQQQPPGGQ
Sequence of HOXA4 (Q00056 201-287 R217L): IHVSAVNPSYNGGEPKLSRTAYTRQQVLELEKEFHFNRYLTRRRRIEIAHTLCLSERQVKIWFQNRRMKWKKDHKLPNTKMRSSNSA

ACAACTTA
binding signal [1]: 9.5 upbm affinity estimate (log intensity, higher = more binding, comparable within an allelic series) | binding signal [2]: 10.7 upbm affinity estimate (log intensity, higher = more binding, comparable within an allelic series) | binding signal [3]: 9.5 upbm affinity estimate (log intensity, higher = more binding, comparable within an allelic series)

ACAATACC
binding signal [4]: 9.73 upbm affinity estimate (log intensity, higher = more binding, comparable within an allelic series)

GTTTGCAA
binding signal [1]: 8.76 upbm affinity estimate (log intensity, higher = more binding, comparable within an allelic series) | binding signal [3]: 8.78 upbm affinity estimate (log intensity, higher = more binding, comparable within an allelic series)

ATAGATAA
binding signal [4]: 10.4 upbm affinity estimate (log intensity, higher = more binding, comparable within an allelic series) | binding signal [5]: 10.4 upbm affinity estimate (log intensity, higher = more binding, comparable within an allelic series)

ATTTCATC
binding signal [1]: 8.72 upbm affinity estimate (log intensity, higher = more binding, comparable within an allelic series) | binding signal [2]: 10.6 upbm affinity estimate (log intensity, higher = more binding, comparable within an allelic series) | binding signal [3]: 8.75 upbm affinity estimate (log intensity, higher = more binding, comparable within an allelic series)

AAATCAGC
binding signal [1]: 9.59 upbm affinity estimate (log intensity, higher = more binding, comparable within an allelic series) | binding signal [2]: 10.7 upbm affinity estimate (log intensity, higher = more binding, comparable within an allelic series) | binding signal [3]: 9.43 upbm affinity estimate (log intensity, higher = more binding, comparable within an allelic series)

ACATTAGC
binding signal [6]: 10.8 upbm affinity estimate (log intensity, higher = more binding, comparable within an allelic series)

AAAAATTG
binding signal [1]: 8.96 upbm affinity estimate (log intensity, higher = more binding, comparable within an allelic series) | binding signal [3]: 8.94 upbm affinity estimate (log intensity, higher = more binding, comparable within an allelic series)

CCCCCATC
binding signal [7]: 9.53 upbm affinity estimate (log intensity, higher = more binding, comparable within an allelic series)

AATGCAAT
binding signal [4]: 10.3 upbm affinity estimate (log intensity, higher = more binding, comparable within an allelic series) | binding signal [5]: 10.2 upbm affinity estimate (log intensity, higher = more binding, comparable within an allelic series)

ATATTTCC
binding signal [4]: 9.97 upbm affinity estimate (log intensity, higher = more binding, comparable within an allelic series) | binding signal [5]: 9.85 upbm affinity estimate (log intensity, higher = more binding, comparable within an allelic series)

CCATTTTC
binding signal [4]: 10.1 upbm affinity estimate (log intensity, higher = more binding, comparable within an allelic series) | binding signal [5]: 10 upbm affinity estimate (log intensity, higher = more binding, comparable within an allelic series)

AACATATG
binding signal [4]: 9.86 upbm affinity estimate (log intensity, higher = more binding, comparable within an allelic series) | binding signal [5]: 9.84 upbm affinity estimate (log intensity, higher = more binding, comparable within an allelic series)

AGATACCC
binding signal [8]: 11.2 upbm affinity estimate (log intensity, higher = more binding, comparable within an allelic series)

AGAAATTA
binding signal [4]: 10.7 upbm affinity estimate (log intensity, higher = more binding, comparable within an allelic series) | binding signal [5]: 10.5 upbm affinity estimate (log intensity, higher = more binding, comparable within an allelic series)

AACGGGAC
binding signal [7]: 9.62 upbm affinity estimate (log intensity, higher = more binding, comparable within an allelic series)

TAACTTAA
binding signal [4]: 10.2 upbm affinity estimate (log intensity, higher = more binding, comparable within an allelic series) | binding signal [5]: 10.1 upbm affinity estimate (log intensity, higher = more binding, comparable within an allelic series)

ATTTAATC
binding signal [4]: 10.8 upbm affinity estimate (log intensity, higher = more binding, comparable within an allelic series) | binding signal [5]: 10.7 upbm affinity estimate (log intensity, higher = more binding, comparable within an allelic series) | binding signal [9]: 12.3 upbm affinity estimate (log intensity, higher = more binding, comparable within an allelic series)

AGGTATCG
binding signal [8]: 11.1 upbm affinity estimate (log intensity, higher = more binding, comparable within an allelic series)

AAAATACC
binding signal [4]: 9.6 upbm affinity estimate (log intensity, higher = more binding, comparable within an allelic series) | binding signal [5]: 9.45 upbm affinity estimate (log intensity, higher = more binding, comparable within an allelic series)

CATAATCG
binding signal [4]: 10.5 upbm affinity estimate (log intensity, higher = more binding, comparable within an allelic series) | binding signal [5]: 10.3 upbm affinity estimate (log intensity, higher = more binding, comparable within an allelic series)

ATCACCCG
binding signal [7]: 9.63 upbm affinity estimate (log intensity, higher = more binding, comparable within an allelic series)

ATATCTTC
binding signal [4]: 10 upbm affinity estimate (log intensity, higher = more binding, comparable within an allelic series) | binding signal [5]: 9.91 upbm affinity estimate (log intensity, higher = more binding, comparable within an allelic series)

CGGATCAC
binding signal [8]: 11.1 upbm affinity estimate (log intensity, higher = more binding, comparable within an allelic series)

AAGTAATC
binding signal [4]: 9.94 upbm affinity estimate (log intensity, higher = more binding, comparable within an allelic series) | binding signal [5]: 9.94 upbm affinity estimate (log intensity, higher = more binding, comparable within an allelic series)

CGTTTAAA
binding signal [4]: 10.2 upbm affinity estimate (log intensity, higher = more binding, comparable within an allelic series) | binding signal [5]: 9.99 upbm affinity estimate (log intensity, higher = more binding, comparable within an allelic series)

ATTACGTC
binding signal [4]: 10 upbm affinity estimate (log intensity, higher = more binding, comparable within an allelic series) | binding signal [5]: 10.2 upbm affinity estimate (log intensity, higher = more binding, comparable within an allelic series)

AATACAAT
binding signal [4]: 10 upbm affinity estimate (log intensity, higher = more binding, comparable within an allelic series) | binding signal [5]: 9.98 upbm affinity estimate (log intensity, higher = more binding, comparable within an allelic series)

CTGACCCC
binding signal [7]: 9.6 upbm affinity estimate (log intensity, higher = more binding, comparable within an allelic series)

AGGAATAA
binding signal [4]: 9.91 upbm affinity estimate (log intensity, higher = more binding, comparable within an allelic series) | binding signal [5]: 9.78 upbm affinity estimate (log intensity, higher = more binding, comparable within an allelic series)

GATACCCA
binding signal [8]: 11.2 upbm affinity estimate (log intensity, higher = more binding, comparable within an allelic series)

TAAACTAA
binding signal [4]: 10.3 upbm affinity estimate (log intensity, higher = more binding, comparable within an allelic series) | binding signal [5]: 10.1 upbm affinity estimate (log intensity, higher = more binding, comparable within an allelic series)

CTACTATA
binding signal [4]: 10.2 upbm affinity estimate (log intensity, higher = more binding, comparable within an allelic series) | binding signal [5]: 10 upbm affinity estimate (log intensity, higher = more binding, comparable within an allelic series)

ACATTACA
binding signal [4]: 10.6 upbm affinity estimate (log intensity, higher = more binding, comparable within an allelic series) | binding signal [5]: 10.5 upbm affinity estimate (log intensity, higher = more binding, comparable within an allelic series)

AAATCTTA
binding signal [4]: 9.84 upbm affinity estimate (log intensity, higher = more binding, comparable within an allelic series) | binding signal [5]: 9.77 upbm affinity estimate (log intensity, higher = more binding, comparable within an allelic series)

CTCTTGAC
binding signal [7]: 11.2 upbm affinity estimate (log intensity, higher = more binding, comparable within an allelic series)

ATGATTTA
binding signal [4]: 10.6 upbm affinity estimate (log intensity, higher = more binding, comparable within an allelic series) | binding signal [5]: 10.4 upbm affinity estimate (log intensity, higher = more binding, comparable within an allelic series)

CACAGGCG
binding signal [7]: 9.43 upbm affinity estimate (log intensity, higher = more binding, comparable within an allelic series)

AACCCATT
binding signal [4]: 10.5 upbm affinity estimate (log intensity, higher = more binding, comparable within an allelic series) | binding signal [5]: 10.4 upbm affinity estimate (log intensity, higher = more binding, comparable within an allelic series)

CCCGCCGA
binding signal [7]: 9.28 upbm affinity estimate (log intensity, higher = more binding, comparable within an allelic series)

AATCAATA
binding signal [4]: 10.5 upbm affinity estimate (log intensity, higher = more binding, comparable within an allelic series) | binding signal [5]: 10.4 upbm affinity estimate (log intensity, higher = more binding, comparable within an allelic series)

AAGATCAT
binding signal [4]: 9.78 upbm affinity estimate (log intensity, higher = more binding, comparable within an allelic series) | binding signal [5]: 9.78 upbm affinity estimate (log intensity, higher = more binding, comparable within an allelic series)

AATACCAT
binding signal [4]: 9.98 upbm affinity estimate (log intensity, higher = more binding, comparable within an allelic series) | binding signal [5]: 9.96 upbm affinity estimate (log intensity, higher = more binding, comparable within an allelic series) | binding signal [10]: 10.3 upbm affinity estimate (log intensity, higher = more binding, comparable within an allelic series)
